Laboratory results reported in PubChem BioAssay (NCATS).
Records with an inconclusive call do not appear. Activity calls are given as the source filed them. Unless noted, calls follow the shape of the dose curve; as a rule, active = well fitted curve in the direction sought with a large enough effect; inconclusive = small, poorly fitted or top-dose-only effect, or another doubt; inactive = no such curve, though single readings can be large; an effect the other way counts as inactive or inconclusive.

Legend:
[1] = biological target: ATP-dependent 6-phosphofructokinase (Trypanosoma brucei brucei) (UniProt O15648); assay: qHTS Assay to Find Inhibitors of T. brucei phosphofructokinase: hit validation (AID 492961); also: series mostly up to about 51 µM; % is scaled to controls: 0 for no effect and ±100 for the full control effect
How it was run: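 Luminescence from ADP-Glo reports ADP generated as T. brucei PFK (1.25 nM) phosphorylates 0.5 mM fructose-6-phosphate using 0.1 mM ATP. Reactions ran 45 min at room temperature, pH 8.0.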

[2] = biological target: D(1A) dopamine receptor (Homo sapiens) (UniProt P21728); assay: HTS Assay for Allosteric Agonists of the Human D1 Dopamine Receptor: Primary Screen for Agonists (AID 488981); also: 0% is about no effect
How it was run: (§1)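 Tetracycline-induced HEK293 Trex D1 cells with forced coupling to calcium, loaded with no-wash calcium dye; kinetic fluorescence read 180 s after compound addition for agonism, then a further 180 s after an EC20 dopamine challenge for potentiation.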

[3] = biological target: D(1A) dopamine receptor (Homo sapiens) (UniProt P21728); assay: HTS Assay for Allosteric Agonists of the Human D1 Dopamine Receptor: Primary Screen for Potentiators (AID 488982); also: 0% is about no effect
How it was run: as §1

[4] = biological target: D(1A) dopamine receptor (Homo sapiens) (UniProt P21728); assay: HTS Assay for Allosteric Agonists of the Human D1 Dopamine Receptor: Primary Screen for Antagonists (AID 488983);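 also: calcium flux response to an EC80 dopamine challenge measured with no-wash dye; % is scaled to controls: 0 for no effect and ±100 for the full control effect; nearly all actives have a fitted effect of over 65% in size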
How it was run: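 Calcium-flux read-out in inducible HEK293 T-REx cells expressing D1, dye-loaded 30–90 min at room temperature. Kinetic reads: 180 s after compound (agonist phase), then 180 s after an EC80 dopamine challenge.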

[5] = Validation screen for small molecules that induce genotoxicity in human embryonic kidney (HEK293T) cells expressing luciferase-tagged ELG1 (AID 493106); also: 0% is about no effect
How it was run: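 ELG1-luciferase reporter readout (ONE-Glo, 30 min, room temperature) after 16 hr compound treatment at 37 °C of HEK293T cells at 2,000 per well. Rising luminescence flags genotoxic stress.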

[6] = biological target: ATPase family AAA domain-containing protein 5 (Homo sapiens) (UniProt Q96QE3); assay: Validation screen for small molecules that inhibit ELG1-dependent DNA repair in human embryonic kidney (HEK293T) cells expressing luciferase-tagged ELG1 (AID 493107);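 also: series mostly up to about 46 µM; % is scaled to controls: 0 for no effect and ±100 for the full control effect; inhibitors lower the ELG1-luciferase luminescence signal; nearly all actives have a fitted effect of over 70% in size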
How it was run: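 Luciferase read-out, ONE-Glo, 30 min at room temperature, follows 16 h co-exposure at 37 C of compound and the DNA-damaging agent 5-fluorouridine. Cells: HEK293T with ELG1-luciferase fusion, 2,000 per well, DMSO as vehicle.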

[7] = Nrf2 qHTS screen for inhibitors: Validation (AID 493153; active = well fitted inhibition curve with a large enough effect in the main read-out, with a control signal flat, not every such curve was filed as active); conditions: viability change: measured here: cytotoxicity max response
How it was run: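 Concentration-response on A549 ARE_Fluc reporter cells exposed 18-24 h at 37 C, 5% CO2. Cytotoxicity read first by CellTiter-Fluor fluorescence (Ex 405/Em 525), then Nrf2 inhibition by BugLite luminescence after 15 min.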

[8] = qHTS for Inhibitors of Cell Surface uPA Generation: Validation Assay (AID 493164);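 also: RAW 264.7 macrophage cells exposed to compound for 18 h; 0% is about no effect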
How it was run: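 ATP-Lite luminescence read-out: ATP remains high when uPA activity-dependent LF translocation into the cytoplasm is blocked. RAW 264.7 cells, 18 h compound exposure at 37 C; 7-point titration, 2.45 nM to 38.3 uM final.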

[9] = biological target: Peptidyl-prolyl cis-trans isomerase NIMA-interacting 1 (Homo sapiens) (UniProt Q13526); assay: qHTS Validation Assay to Find Inhibitors of Pin1 (AID 504536; active = well fitted inhibition curve with a large enough effect in the polarisation, with a control signal flat, not every such curve was filed as active; the % refers to the polarisation;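 also: 0% = full Pin1 enzyme wells and -100% = no-enzyme wells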)
How it was run: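 Fluorescence polarization competition: compounds (titration) displace HiFluor-488-labeled Pin1-1b peptide from Pin1 (0.3 uM final) in pH 7.5 HEPES buffer with DTT, 10 min at room temperature; %Activity normalized to no-enzyme wells, curves fitted.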

[10] = biological target: Phosphoglycerate kinase, glycosomal (Trypanosoma brucei brucei) (UniProt P07378); assay: qHTS Validation Assay to Find Inhibitors of Phosphoglycerate Kinase (AID 504547);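 also: control wells lack PGK and mark full inhibition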
How it was run: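 Compounds are pinned into the substrate/PGK mixture, and GAPDH (100nM final) is added to start the reaction by producing 1,3-BPG. After 60 minutes at room temperature, Kinase-Glo Plus is added and luminescence is measured 10 minutes later.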

[11] = biological target: phosphoglycerate mutase (Leishmania major) (UniProt Q4Q090); assay: qHTS Validation Assay to Find Inhibitors of Phosphoglycerate Mutase (AID 504548); also: series mostly up to about 58 µM; % is scaled to controls: 0 for no effect and ±100 for the full control effect
How it was run: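 Luminescent end-point read-out via Kinase-GloPlus after a 10-minute development. Reaction: 1.25nM Leishmania major PGAM with substrate and compound, 45 minutes at room temperature in TEA buffer (pH 7.6) with MgCl2 and Tween-20.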

[12] = biological target: Ubiquitin carboxyl-terminal hydrolase 1 (Homo sapiens) (UniProt O94782); assay: Inhibitors of USP1/UAF1: Pilot qHTS (AID 504865);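 also: rhodamine fluorescence freed from ubiquitin-rhodamine substrate followed over time; top concentration of the series differs between compounds; % is scaled to controls: 0 for no effect and ±100 for the full control effect; nearly all actives have a fitted effect of over 35% in size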
How it was run: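 In 50mM HEPES pH 7.8 containing 0.5mM EDTA, 1mM TCEP, 0.1 mg/ml BSA and 0.01% Tween-20, 1nM USP1/UAF1 is exposed to compound for 15 min, then Ub-Rho (150nM final) is added and fluorescence is read over time.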

[13] = qHTS for Inhibitors of ATXN expression: Validation (AID 588378); also: series mostly up to about 57 µM; % is scaled to controls: 0 for no effect and ±100 for the full control effect; nearly all actives have a fitted effect of over 75% in size
How it was run: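 Compounds were pinned onto attached HEK293 cells carrying an ATXN2-firefly luciferase construct and incubated 24 hrs at 37 degrees C. Each well then received a fluorescent viability reagent followed by luciferase substrate for end-point luminescence.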

[14] = biological target: Thyrotropin-releasing hormone receptor (Homo sapiens) (UniProt P34981); assay: qHTS for Small Molecule Agonists and Allosteric Enhancers of Human TRH Receptor: Validation Screen for Agonists (AID 493127;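 active = calcium activation more than 3 SD above the typical response in the agonist read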;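 also: intracellular calcium rise by fluo-8 fluorescence before TRH EC20 addition; 0% is about no effect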); conditions: TRH receptor agonist cell assay; at 2 µM; stronger effect = higher value
How it was run: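 Compound-evoked intracellular calcium release in fluo-8-loaded TRHR cells, read kinetically on FDSS (Ex 480/Em 530, 1 s/cycle) after 23 nL pintool transfer. Agonist phase preceded 10 nM TRH EC20 addition.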

[15] = biological target: Galactokinase (Homo sapiens) (UniProt P51570); assay: qHTS Validation Assay for Inhibitors of Human Galactokinase (GALK) (AID 493189); also: 0% is about no effect
How it was run: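 5 nM GALK / 100 uM galactose / 35 uM ATP, 20 mM HEPES pH8.0, 5 mM MgCl2, 60 mM NaCl, 1 mM DTT, 0.01% BSA (final). RT 1 h; Kinase-Glo Plus luminescence.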

[16] = Validation screen for small molecules that induce DNA re-replication in SW480 colon adenocarcinoma cells (AID 504364); also: 0% is about no effect
How it was run: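 Image-based DNA content read-out: Hoechst stain 40 min, total nuclear fluorescence intensity (ex 405 nm, em 500-530 nm) after 48 h compound exposure of 250 SW480 cells/well at 37 C, 5% CO2, versus DMSO vehicle.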

Sequence of D(1A) dopamine receptor (Homo sapiens) (P21728 whole entry, looked up): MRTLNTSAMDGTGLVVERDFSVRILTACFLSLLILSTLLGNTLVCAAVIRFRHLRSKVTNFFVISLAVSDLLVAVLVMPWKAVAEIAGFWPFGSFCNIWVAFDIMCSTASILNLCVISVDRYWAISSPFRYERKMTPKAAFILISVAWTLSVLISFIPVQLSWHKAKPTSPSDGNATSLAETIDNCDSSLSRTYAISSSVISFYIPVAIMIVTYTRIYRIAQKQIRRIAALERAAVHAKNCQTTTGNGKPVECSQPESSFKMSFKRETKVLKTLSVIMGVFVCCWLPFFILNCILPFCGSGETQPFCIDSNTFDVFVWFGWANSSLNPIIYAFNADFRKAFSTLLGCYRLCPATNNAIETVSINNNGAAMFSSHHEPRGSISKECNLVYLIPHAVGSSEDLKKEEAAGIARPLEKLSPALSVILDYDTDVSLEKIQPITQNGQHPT
Sequence of phosphoglycerate mutase (Leishmania major) (Q4Q090 1-553): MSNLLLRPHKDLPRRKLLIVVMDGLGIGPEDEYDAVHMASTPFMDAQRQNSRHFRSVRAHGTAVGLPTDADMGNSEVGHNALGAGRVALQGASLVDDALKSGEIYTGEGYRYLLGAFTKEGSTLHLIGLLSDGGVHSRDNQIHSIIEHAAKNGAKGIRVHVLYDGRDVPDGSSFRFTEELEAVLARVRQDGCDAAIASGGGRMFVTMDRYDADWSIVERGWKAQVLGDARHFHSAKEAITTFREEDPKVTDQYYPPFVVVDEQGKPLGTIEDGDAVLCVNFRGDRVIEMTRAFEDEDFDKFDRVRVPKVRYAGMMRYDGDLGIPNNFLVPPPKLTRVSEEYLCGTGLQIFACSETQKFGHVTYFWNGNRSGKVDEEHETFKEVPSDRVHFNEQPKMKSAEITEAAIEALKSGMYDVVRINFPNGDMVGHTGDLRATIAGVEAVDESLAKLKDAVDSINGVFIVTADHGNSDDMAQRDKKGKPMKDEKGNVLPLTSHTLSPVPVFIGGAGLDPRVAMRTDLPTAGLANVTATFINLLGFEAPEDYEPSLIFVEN
Sequence of Peptidyl-prolyl cis-trans isomerase NIMA-interacting 1 (Homo sapiens) (Q13526 whole entry, looked up): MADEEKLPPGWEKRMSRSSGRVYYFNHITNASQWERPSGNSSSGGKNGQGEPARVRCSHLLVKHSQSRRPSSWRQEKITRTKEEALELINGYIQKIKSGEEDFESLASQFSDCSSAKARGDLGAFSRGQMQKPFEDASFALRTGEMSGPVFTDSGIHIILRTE
Sequence of Ubiquitin carboxyl-terminal hydrolase 1 (Homo sapiens) (O94782 whole entry, looked up): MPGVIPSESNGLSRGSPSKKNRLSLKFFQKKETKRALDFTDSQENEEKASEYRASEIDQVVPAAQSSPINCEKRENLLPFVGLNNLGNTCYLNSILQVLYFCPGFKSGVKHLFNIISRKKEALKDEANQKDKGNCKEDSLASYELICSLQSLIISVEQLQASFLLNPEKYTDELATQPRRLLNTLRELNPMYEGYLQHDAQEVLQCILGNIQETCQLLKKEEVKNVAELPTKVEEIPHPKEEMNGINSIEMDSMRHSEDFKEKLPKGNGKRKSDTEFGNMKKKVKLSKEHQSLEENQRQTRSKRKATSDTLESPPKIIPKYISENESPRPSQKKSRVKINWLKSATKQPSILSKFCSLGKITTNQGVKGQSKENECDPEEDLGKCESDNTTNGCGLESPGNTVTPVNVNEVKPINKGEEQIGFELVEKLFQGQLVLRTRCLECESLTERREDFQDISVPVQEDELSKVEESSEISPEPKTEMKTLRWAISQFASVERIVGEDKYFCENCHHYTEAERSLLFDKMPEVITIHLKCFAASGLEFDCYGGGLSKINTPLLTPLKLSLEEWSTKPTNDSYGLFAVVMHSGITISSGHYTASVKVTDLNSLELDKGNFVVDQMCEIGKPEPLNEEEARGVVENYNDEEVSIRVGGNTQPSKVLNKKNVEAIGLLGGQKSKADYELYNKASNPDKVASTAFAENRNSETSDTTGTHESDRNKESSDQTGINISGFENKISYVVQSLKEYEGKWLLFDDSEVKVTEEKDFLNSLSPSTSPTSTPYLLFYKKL
Sequence of Phosphoglycerate kinase, glycosomal (Trypanosoma brucei brucei) (P07378 whole entry, looked up): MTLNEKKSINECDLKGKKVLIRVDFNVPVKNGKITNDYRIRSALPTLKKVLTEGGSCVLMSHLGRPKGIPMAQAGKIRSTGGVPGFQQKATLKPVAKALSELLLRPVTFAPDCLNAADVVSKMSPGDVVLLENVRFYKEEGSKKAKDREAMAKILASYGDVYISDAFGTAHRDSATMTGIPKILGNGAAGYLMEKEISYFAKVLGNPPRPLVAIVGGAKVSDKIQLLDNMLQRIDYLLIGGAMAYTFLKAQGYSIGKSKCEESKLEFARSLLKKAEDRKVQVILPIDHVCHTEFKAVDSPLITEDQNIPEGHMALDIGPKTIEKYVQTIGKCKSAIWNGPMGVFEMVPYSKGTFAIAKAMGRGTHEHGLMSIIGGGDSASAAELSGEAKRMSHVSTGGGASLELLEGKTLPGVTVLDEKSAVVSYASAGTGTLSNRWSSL
Sequence of ATP-dependent 6-phosphofructokinase (Trypanosoma brucei brucei) (O15648 whole entry, looked up): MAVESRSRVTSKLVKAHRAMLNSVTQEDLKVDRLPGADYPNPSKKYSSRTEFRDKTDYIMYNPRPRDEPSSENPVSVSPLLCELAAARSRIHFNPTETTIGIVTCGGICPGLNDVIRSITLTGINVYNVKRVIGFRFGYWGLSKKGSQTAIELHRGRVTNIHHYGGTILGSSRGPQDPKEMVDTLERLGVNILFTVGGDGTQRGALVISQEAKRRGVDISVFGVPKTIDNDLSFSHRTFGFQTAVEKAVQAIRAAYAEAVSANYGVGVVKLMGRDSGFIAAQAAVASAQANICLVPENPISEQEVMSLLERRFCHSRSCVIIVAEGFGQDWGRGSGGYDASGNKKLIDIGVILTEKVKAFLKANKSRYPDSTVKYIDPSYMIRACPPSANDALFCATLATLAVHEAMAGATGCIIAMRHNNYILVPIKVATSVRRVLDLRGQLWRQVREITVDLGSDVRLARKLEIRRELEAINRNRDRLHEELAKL
Sequence of Galactokinase (Homo sapiens) (P51570 whole entry, looked up): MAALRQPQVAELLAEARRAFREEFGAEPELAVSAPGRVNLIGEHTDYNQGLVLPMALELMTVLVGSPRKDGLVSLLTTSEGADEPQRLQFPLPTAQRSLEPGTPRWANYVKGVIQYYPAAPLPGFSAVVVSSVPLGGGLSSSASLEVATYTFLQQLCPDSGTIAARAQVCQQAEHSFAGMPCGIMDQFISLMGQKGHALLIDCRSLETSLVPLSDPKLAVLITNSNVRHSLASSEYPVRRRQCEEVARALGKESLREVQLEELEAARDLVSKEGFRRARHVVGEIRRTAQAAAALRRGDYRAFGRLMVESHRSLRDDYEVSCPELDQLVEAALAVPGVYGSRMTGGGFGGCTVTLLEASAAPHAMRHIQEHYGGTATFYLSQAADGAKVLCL
Sequence of Thyrotropin-releasing hormone receptor (Homo sapiens) (P34981 whole entry, looked up): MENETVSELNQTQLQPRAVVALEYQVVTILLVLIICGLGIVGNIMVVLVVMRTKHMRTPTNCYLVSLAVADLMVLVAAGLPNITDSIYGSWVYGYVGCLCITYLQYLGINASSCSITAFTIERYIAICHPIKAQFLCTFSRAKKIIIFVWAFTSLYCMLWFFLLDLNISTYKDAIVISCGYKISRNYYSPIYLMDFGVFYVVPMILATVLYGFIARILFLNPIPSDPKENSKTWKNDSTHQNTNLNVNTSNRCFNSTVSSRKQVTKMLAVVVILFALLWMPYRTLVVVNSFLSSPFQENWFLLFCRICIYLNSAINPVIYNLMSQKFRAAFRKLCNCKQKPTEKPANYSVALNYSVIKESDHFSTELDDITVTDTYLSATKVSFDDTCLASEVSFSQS

CCOC(=O)/C=C(C)/C=C/C=C(C)/C=C/c1c(C)cc(OC)c(C)c1C
inactive: outcome [1]

CCCC1O[C@@H]2C[C@H]3[C@@H]4CCC5=CC(=O)C=C[C@]5(C)[C@H]4[C@@H](O)C[C@]3(C)[C@]2(C(=O)CO)O1 (some centres undefined)
inactive: Potency [2] | outcome [3] | Potency [4] | outcome [5] | Potency [6] | outcome [7] | outcome [8] | outcome [9] | outcome [10] | outcome [11] | Potency [12] | Potency [13]
-3.74%: viability change [7]

Oc1ccc(O)cc1
inactive: Potency [2] | outcome [3] | Potency [4] | outcome [5] | activation [14] 0.688% | outcome [7] | outcome [8] | outcome [15] | outcome [16] | outcome [10] | outcome [11] | Potency [12]
-9.14%: viability change [7]

CN(C)CC/C=C1\c2ccccc2Sc2ccc(Cl)cc21
inactive: outcome [1]

C[C@@H]1C(=O)NC2=Nc3cccc(Cl)c3CN21
3.84%: viability change [7]
inactive: Potency [2] | outcome [3] | Potency [4] | outcome [1] | outcome [5] | Potency [6] | activation [14] 1.06% | outcome [7] | outcome [8] | outcome [15] | outcome [16] | outcome [9] | outcome [10] | outcome [11] | Potency [12] | Potency [13]

CNCCC(Oc1ccccc1C)c1ccccc1 (centres undefined)
inactive: Potency [2] | outcome [3] | outcome [1] | outcome [5] | Potency [6] | outcome [7] | outcome [8] | outcome [15] | outcome [16] | outcome [9] | outcome [10] | outcome [11] | Potency [12]
3.06%: viability change [7]

CC(C)C[C@H]1C(=O)N2CCC[C@H]2[C@]2(O)O[C@](NC(=O)[C@@H]3C=C4c5cccc6[nH]c(Br)c(c56)C[C@H]4N(C)C3)(C(C)C)C(=O)N12
inactive: Potency [2] | outcome [8] | outcome [10] | outcome [11]

O=C(Nc1ccc(Oc2ccc(Cl)cc2)c(Cl)c1)c1cc(I)cc(I)c1O
inactive: outcome [1]
